Experimental data as given in PubChem BioAssay AID1159580 (chemical genetic matrix, 2015).
“And” between values parts separate entries of the source, which are not always exact repeats. Equal values may be shown once. About 2,000 (36%) of roughly 5,500 compounds were called active. Inconclusive results (about 18%) are left out. Cut-off read from the data, not from the text of the source: active = normalized growth mostly below about 0.91 (no sharp cut-off); inconclusive = no clear call, values can overlap the other calls; inactive = mostly above about 0.92. The list shows a part of the results.

Test: chemical genetic growth profiling, strain panel (AID 1159580);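 note: tested at 20 µM; growth read once vehicle control cultures reached saturation at 30 °C; 1 = growth at the plate median or of vehicle wells; lower values mean less growth of the strain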
Settings: S. cerevisiae deletion strains, growth OD

Measured: normalized growth

CC(COc1ccccc1)N(CCCl)Cc1ccccc1 (stereo not given)
active: locus YCL011C, strain gbp2, stronger effect = lower value 0.895
inactive: locus YAL013W, strain DEP1, stronger effect = lower value 1.01 | locus YAL021C, strain ccr4, stronger effect = lower value 0.96 | locus YAL026C, strain drs2, stronger effect = lower value 0.936 | locus YAL030W, strain snc1, stronger effect = lower value 0.974 | locus YAL040C, strain CLN3, stronger effect = lower value 1.09 | locus YBL061C, strain skt5, stronger effect = lower value 0.978 | locus YBR009C, strain hhf1, stronger effect = lower value 0.99 | locus YBR021W, strain FUR4, stronger effect = lower value 1.02 | locus YBR023C, strain chs3, stronger effect = lower value 0.97 | locus YBR171W, strain sec66, stronger effect = lower value 0.984 | locus YBR229C, strain ROT2, stronger effect = lower value 1 | locus YBR231C, strain swc5, stronger effect = lower value 1.01 | locus YBR279W, strain paf1, stronger effect = lower value 0.961 | locus YCL016C, strain dcc1, stronger effect = lower value 0.947 | locus YCL029C, strain bik1, stronger effect = lower value 1.03 | locus YCL061C, strain MRC1 (second series), stronger effect = lower value 0.956 | locus YCL061C, strain MRC1, stronger effect = lower value 0.964 | locus YCL069W, strain vba3, stronger effect = lower value 0.995 | locus YCR088W, strain abp1, stronger effect = lower value 0.986 | locus YDL005C, strain med2, stronger effect = lower value 0.972 | locus YDL035C, strain GPR1, stronger effect = lower value 0.997 | locus YDL040C, strain nat1, stronger effect = lower value 0.983 | locus YDL074C, strain BRE1, stronger effect = lower value 1.02 | locus YDL101C, strain DUN1, stronger effect = lower value 1.01 | locus YDL134C, strain PPH21, stronger effect = lower value 1.01 | locus YDL185W, strain tfp1, stronger effect = lower value 1.01 | locus YDL192W, strain arf1, stronger effect = lower value 1.01 | locus YDR001C, strain nth1, stronger effect = lower value 0.985 | locus YDR069C, strain doa4, stronger effect = lower value 0.965 | locus YDR101C, strain arx1, stronger effect = lower value 1.01 | locus YDR137W, strain rgp1, stronger effect = lower value 0.853 | locus YDR150W, strain NUM1, stronger effect = lower value 1.01 and 0.963 | locus YDR159W, strain sac3, stronger effect = lower value 0.978 | locus YDR162C, strain NBP2, stronger effect = lower value 0.998 | locus YDR195W, strain ref2 1.03 | locus YDR297W, strain sur2, stronger effect = lower value 0.995 | locus YDR318W, strain mcm21, stronger effect = lower value 1.01 | locus YDR334W, strain swr1, stronger effect = lower value 0.969 | locus YDR335W, strain msn5, stronger effect = lower value 0.974 | locus YDR363W, strain ESC2, stronger effect = lower value 0.905 | locus YDR388W, stronger effect = lower value 1.02 | locus YDR392W, strain spt3, stronger effect = lower value 0.742 | locus YDR502C, strain sam2, stronger effect = lower value 0.999 | locus YEL003W, strain gim4, stronger effect = lower value 0.991 | locus YEL037C, strain rad23, stronger effect = lower value 0.978 | locus YEL061C, strain CIN8 (second series), stronger effect = lower value 0.971 | locus YEL061C, strain CIN8, stronger effect = lower value 1.01 | locus YER002W, strain NOP16, stronger effect = lower value 1.02 | locus YER015W, strain faa2, stronger effect = lower value 0.993 | locus YER016W, strain bim1, stronger effect = lower value 0.983 | locus YER110C, stronger effect = lower value 1.01 | locus YER111C, strain swi4, stronger effect = lower value 0.995 | locus YER155C, strain BEM2 (second series), stronger effect = lower value 0.994 | locus YER155C, strain BEM2, stronger effect = lower value 1.01 | locus YER167W, strain BCK2, stronger effect = lower value 0.991 | locus YFR010W, strain ubp6, stronger effect = lower value 0.986 | locus YGL078C, strain dbp3, stronger effect = lower value 1.01 | locus YGL086W, strain mad1, stronger effect = lower value 0.986 | locus YGL167C, strain pmr1, stronger effect = lower value 1 | locus YGL173C, strain kem1, stronger effect = lower value 1.01 | locus YGL227W, strain vid30, stronger effect = lower value 0.973 | locus YGL240W, strain doc1, stronger effect = lower value 1 | locus YGL248W, strain PDE1, stronger effect = lower value 1.01 | locus YGL253W, strain hxk2, stronger effect = lower value 0.921 | locus YGR078C, strain PAC10, stronger effect = lower value 1.01 | locus YGR135W, strain pre9, stronger effect = lower value 1.01 | locus YGR229C, strain SMI1, stronger effect = lower value 0.999 | locus YGR252W, strain gcn5, stronger effect = lower value 0.957 | locus YHR013C, strain ard1, stronger effect = lower value 0.924 | locus YHR027C, strain rpn1, stronger effect = lower value 0.991 | locus YHR030C, strain SLT2, stronger effect = lower value 1.01 and 0.986 | locus YHR079C, strain IRE1 (second series), stronger effect = lower value 1.02 | locus YHR079C, strain IRE1, stronger effect = lower value 0.964 | locus YHR094C, strain hxt1, stronger effect = lower value 1.02 | locus YHR129C, strain ARP1, stronger effect = lower value 1.01 | locus YHR142W, strain chs7, stronger effect = lower value 0.938 | locus YHR200W, strain rpn10, stronger effect = lower value 1.01 | locus YIL066C, strain RNR3, stronger effect = lower value 1.01 | locus YIL073C, strain SPO22, stronger effect = lower value 1.05 | locus YIL125W, strain kgd1, stronger effect = lower value 1.01 | locus YIR030C, strain dcg1, stronger effect = lower value 1.02 | locus YJL092W, strain hpr5, stronger effect = lower value 0.963 | locus YJL095W, strain BCK1 (second series), stronger effect = lower value 0.958 | locus YJL095W, strain BCK1, stronger effect = lower value 1 and 0.997 | locus YJL115W, strain asf1, stronger effect = lower value 0.947 | locus YJL129C, strain trk1, stronger effect = lower value 0.956 | locus YJL134W, strain LCB3, stronger effect = lower value 1 | locus YJL154C, strain vps35, stronger effect = lower value 0.982 | locus YJL164C, strain tpk1, stronger effect = lower value 0.961 | locus YJL166W, strain qcr8, stronger effect = lower value 0.974 | locus YJL168C, strain set2, stronger effect = lower value 1.01 | locus YJL187C, strain SWE1 (second series), stronger effect = lower value 1.03 | locus YJR043C, strain POL32, stronger effect = lower value 1.02 | locus YJR066W, strain TOR1, stronger effect = lower value 0.925
